Measurements published in PubChem BioAssay AID1117290 (Broad Institute, 2014).
Entries with a potency or affinity are not part of this list. Values without a mark were called inactive. Calls of active or inactive are those of the source.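 The calls were made as follows: active = every replicate test called active, each showing a drop in signal with a fitted potency within twice the top tested dose; inconclusive = tests disagree, or fits are weak, flat midrange or poor; inactive = every test flat, rising or fitted past the limit.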

Assay: A549 cell cytotoxicity, dose response, cytotoxicity control, CellTiter-Glo luminescence, dry powder, set 18 (AID 1117290)
Conditions: A549 viability, CellTiter-Glo ATP luminescence, 72 h; series mostly up to 26 µM; activity change, negative = cytotoxicity: at the top concentration

Row | Structure (SMILES) | activity change, negative = cytotoxicity | outcome
1 | N#Cc1ccc(S(=O)(=O)Nc2cc(C(F)(F)F)ccc2N2CCCCC2)cc1 | -14.7% | 
2 | CC(=O)N1CCN(C(=O)C2(NC(=O)Nc3ccc(C(C)C)cc3)CCCC2)CC1 | -7.13% | 
3 | O=S(=O)(Nc1cc(C(F)(F)F)ccc1N1CCCCC1)c1ccc(Cl)cc1 | -14.8% | 
4 | Cn1cnc(S(=O)(=O)Nc2cc(C(F)(F)F)ccc2N2CCCCC2)c1 | 17.9% | 
5 | COc1ccc(C(=O)O)cc1S(=O)(=O)Nc1cc(C(F)(F)F)ccc1N1CCCCC1 |  | inactive
6 | COc1ccc(C(=O)O)cc1S(=O)(=O)Nc1cccc(N2CCCCC2)c1C(F)(F)F | -4.71% | 
7 | COc1ccc(C(=O)O)cc1S(=O)(=O)Nc1ccc(N2CCCCC2)cc1C(F)(F)F | -6.22% | 
8 | CC(=O)N1CCN(C(=O)C2(NC(=O)Nc3ccc(C(F)(F)F)cc3)CCCC2)CC1 | -19.7% | 
9 | COc1ccc(C(=O)Nc2ccccc2N2CCCCC2)cc1S(=O)(=O)O | 0.182% | 
10 | COc1cccc(NC(=O)NC2(C(=O)N3CCN(C(C)=O)CC3)CCCCC2)c1 | -9.11% | 
11 | O=[N+]([O-])c1cccc(S(=O)(=O)Nc2cc(C(F)(F)F)ccc2N2CCCCC2)c1 | -15.1% | 
12 | COc1ccc(C(=O)Nc2cc(C(F)(F)F)ccc2N2CCOCC2)cc1S(=O)(=O)O | -6.57% | 
13 | CC(=O)N1CCN(C(=O)C2(NC(=O)Nc3ccc(C(F)(F)F)cc3)CCCCC2)CC1 | -16% | 
14 | O=S(=O)(Nc1cc(C(F)(F)F)ccc1N1CCCCC1)c1ccc(Br)cc1 | -10.4% | 
15 | CC(=O)N1CCN(C(=O)C2(NC(=O)NC(C)(C)C)CCCCC2)CC1 | -7.42% | 
16 | O=[N+]([O-])c1ccc(S(=O)(=O)Nc2cc(C(F)(F)F)ccc2N2CCCCC2)c([N+](=O)[O-])c1 | -4.1% | 
17 | CC(=O)N1CCN(C(=O)[C@@H]2CCN2C(=O)Nc2ccc(C)cc2)CC1 | -11.2% | 
18 | COc1ccc(C(=O)Nc2cc(F)ccc2N2CCCCC2)cc1S(=O)(=O)O | -18.2% | 
19 | CC(=O)N1CCN(C(=O)C2(NC(=O)Nc3ccccc3)CCCC2)CC1 | -6.72% | 
20 | COc1ccc(C(=O)O)cc1S(=O)(=O)N1CCN(c2ccc(C(F)(F)F)cc2N)CC1 | -5.61% | 
21 | CC(=O)N1CCN(C(=O)C2(NC(=O)Nc3ccccc3C(F)(F)F)CCCCC2)CC1 | -1.43% | 
22 | CC(=O)N1CCN(C(=O)CNC(=O)Nc2ccc(C)cc2)CC1 | -10.5% | 
23 | CC(=O)N1CCN(C(=O)C2(NC(=O)Nc3cccc(F)c3)CCCCC2)CC1 | -10.3% | 
24 | CC(=O)N1CCN(C(=O)C2(NC(=O)NCCc3ccccc3)CCCCC2)CC1 | -20.8% | 
25 | NC(=NCCc1c[nH]c2ccccc12)NS(=O)(=O)c1cc(F)ccc1F | -1.23% | 
26 | COc1ccc(C(=O)Nc2cc(C(F)(F)F)ccc2N2CCCC2)cc1S(=O)(=O)O | -14.3% | 
